Reference: ChEMBL document CHEMBL3988442, “University of Dundee, Small-Polar-MMV Screening Library” (2021)
Out of some 48,000 compounds screened, about 13,000 (27%) showed an effect of 50% or more. The list shows a part of the results.

System: Wolbachia pipientis
Test: Anti-Wolbachia Cell-Based Screen
Type: functional
Parameters: scale not given: in the data most compounds retested in dose-response had high values
Conditions: 5 µM

| SMILES | Percent Effect |
| --- | --- |
| Cc1cc(C(=O)NCC2COCc3c(C)nnn3C2)no1 (configuration not stated) | -12.47% |
| CCn1c(CN(C)C)nnc1C1CCN(Cc2cnc(C)nc2)CC1 | -9.341% |
| Cc1cc(Br)c(O)c(C(=O)N2CCC(CN3CCCCCC3)CC2)c1 | 20% |
| NC(=O)c1cccc(CCNC(=O)N2CCCC2)c1 | -5.891% |
| NC(=O)c1cnc(NCC(=O)NCc2ccccc2)c(Cl)c1 | -2.32% |
| COc1cc2c(cc1-c1nc3c(cnn3C)[nH]1)OCO2 | 9.432% |
| O=C(c1cc(=O)[nH][nH]1)N1CCCC2(CCC(=O)N(C3CCCC3)C2)C1 (configuration not stated) | -4.852% |
| c1cnnc(-c2noc(COCC3CCCO3)n2)c1 (configuration not stated) | -7.3% |
| CN(Cc1ccco1)C(=O)CN1CCc2ccccc2C1 | -0.07899% |
| COCCN1CCN(CC(=O)N(C)Cc2ccc(C)o2)CC1C (configuration not stated) | 6.475% |
| CCOC(=O)[C@@H]1CN2CCNC[C@@H]2[C@H]1c1ccccc1 | 110.8% |
| Cc1nc(CCNC(=O)NC2CCN(c3ncccn3)CC2)cs1 | 9.255% |
| CC(=O)N1CCC2(CC1)CN(C)CC[C@H]2C(F)(F)F.Cl | -1.973% |
| CC(NC(=O)NCc1cccnc1N(C)C)c1cccs1 (configuration not stated) | 91.27% |
| CCn1ncc2c1C(COC)CN(S(=O)(=O)C1CC1)C2 (configuration not stated) | -7.886% |
| Cc1cccc(N2CC[C@@H]3CN(Cc4csc(C)n4)CCO[C@@H]3C2)n1.O=C(O)C(F)(F)F.O=C(O)C(F)(F)F | -4.327% |
| Cc1ccc(-c2cnnc(NCC3CCOCC3)n2)o1 | -4.072% |
| OCCC1CN(c2nc(-c3ccncc3)nc3c2CCNCC3)CCO1 (configuration not stated) | -20.05% |
| CC(C)n1cc(-c2c(C#N)c(N)nc3c2COCC3)cn1 | 109.6% |
| CN(C)[C@@H]1CN(C(=O)c2ccc(C#N)cc2)[C@@H]2CCCO[C@H]12.O=C(O)C(F)(F)F | 5.598% |
| CC(C)N1CCCC(CNC(=O)Cc2csc(-c3cccnc3)n2)C1 (configuration not stated) | 3.537% |
| N#Cc1csc(CN(CC(=O)N2CCCC2)CC2CCCO2)c1 (configuration not stated) | 4.573% |

| SMILES | Percent Effect |
| --- | --- |
| c1cnn(CCC2CCN(Cc3ccc4[nH]ccc4c3)CC2)c1 | -20.25% |
| O=c1c2cnc(N3CCCCC3)nc2ccn1-c1ccccc1 | 8.71% |
| Cc1cc(C(=O)N2CCCC2)ccc1NCCOCC(F)(F)F | -22.68% |
| CN(C)c1nc(N2CCCC2)nc2c1CCN(Cc1nccn1C)CC2.O=C(O)C(F)(F)F | 102.1% |
| Cc1cnc(CNC(=O)NCc2cccnc2N(C)C)s1 | -3.719% |
| O=C(O)C(F)(F)F.O=C([C@@H]1CCO[C@@H]2CCN(CCc3ccccc3)C[C@@H]21)N1CCCC1 | 117.3% |
| N#CCCN(Cc1ccco1)C(=O)COC1CCCCC1 | 5.394% |
| CCN1CCN(c2ncc(-c3cc(C)no3)c(-c3ccc(C)s3)n2)CC1 | -7.299% |
| COc1cc(CN(C)C(=O)NCCC(=O)NC2CCCC2)ccc1SC | -22.89% |
| CCn1cnnc1C1CCN(C(=O)COc2ccc(Cl)cc2)CC1 | 6.006% |
| CNC(=O)c1ccc(C2CN(C(=O)COC)CCO2)nc1 (configuration not stated) | -5.036% |
| CC(=O)NC[C@@H]1C=C(C)[C@H](CC(=O)NCc2cccnc2)C[C@H]1C(C)C | -8.421% |
| Cc1nc(CN2CCOC3(CCCN(c4nccs4)C3)C2)cs1 (configuration not stated) | -8.721% |
| CCc1noc(C)c1C(=O)N(C)Cc1ncc(C)c(OC)c1C | -4.169% |
| COc1cccc(NC(C(N)=O)c2ccc(Br)cc2)c1 (configuration not stated) | 1.947% |
| Cc1cccnc1CN(C)C(C(=O)O)c1ccc(-c2ccn[nH]2)cc1 (configuration not stated) | -12.44% |
| CC(C)(C)c1nc(CN2CCC(N3CCCCC3)CC2)no1 | 3.179% |
| Cc1nnc(NC(=O)CN2CCOC(Cn3cccn3)C2)s1 (configuration not stated) | -11.4% |
| COc1ccc(CN2CC(O)CN(C(=O)OCC(C)C)CC2=O)cc1 (configuration not stated) | 126.2% |
| Cc1ccccc1C(N)c1ccncc1.Cl (configuration not stated) | 102.8% |
| CC(C)OCCOCc1cccc(NC(=O)N2CCCC(O)C2)c1 (configuration not stated) | -8.695% |
| O=C(O)C(F)(F)F.O=C(c1cnoc1)N1CCC[C@]2(C[C@@H](OCc3ccccn3)CO2)C1 | 20.74% |

| SMILES | Percent Effect |
| --- | --- |
| CCC(=O)N1CCc2[nH]cnc2C12CCN(C(=O)c1snnc1C)CC2 | 7.824% |
| Cc1cnn(C2CCCN(C(=O)c3ccc(O)nc3)C2)c1 (configuration not stated) | 123.6% |
| CS(=O)(=O)N1CCOCC2(CCN(Cc3ccc[nH]3)CC2)C1.O=C(O)C(F)(F)F | -6.777% |
| CC(C)Oc1ccc(CNC(=O)C2CCS(=O)(=O)C2)cn1 (configuration not stated) | 23.43% |
| COc1cccc(S(=O)(=O)N2C[C@@H](N(C)C)[C@H](C(C)C)C2)c1 | -6.322% |
| Cc1ccc(-n2ccnc2)c(C(=O)NCCOCC(F)(F)F)c1 | 1.401% |
| C[C@@H]1C[C@H]2CN(C(=O)c3cccc4c3OCCO4)C[C@H]2O1 | -11.28% |
| O=C(C1CC(=O)N(C2CC2)C1)N1CCN(CCn2cccc2)CC1 (configuration not stated) | -24.19% |
| Cc1nccnc1N1CCC2(CCCN(C3CCOCC3)C2=O)C1 (configuration not stated) | 28.32% |
| Fc1ccc(OCc2nnc([C@H]3CCN(Cc4cccnc4)C3)o2)cc1 | 16.65% |
| Cc1nc(NC(C)C)nc2c1CN(Cc1nccn1C)CC2 | 3.247% |
| CS(=O)(=O)N1CCCC1c1ccnc2nccn12 (configuration not stated) | 122.4% |
| COCc1cnc2n1CCN(Cc1cccnc1)C2C.O=C(O)C(F)(F)F.O=C(O)C(F)(F)F (configuration not stated) | -12.59% |
| O=C(NCc1cccnc1)N[C@H]1CC[C@@]2(CCC(=O)N2CC2CC2)CC1.O=C(O)C(F)(F)F | 109.8% |
| COCCCN1CC2(CCN(Cc3cc(C(C)C)no3)CC2)CC1=O | -15.73% |
| O=C(NC(C1CC1)C1CC1)c1cccc[n+]1[O-] | 1.029% |
| COc1c(F)cc(CN2CCC3(CC2)CN(C)C(=O)O3)cc1Cl | -3.055% |
| Cc1cc(NC(=O)CN2CCOC(Cn3nc(C)cc3C)C2)n(C)n1 (configuration not stated) | -0.6717% |
| COC(=O)c1ccc2nc(CO[C@H]3CN(CC4CC4)C[C@H]3F)[nH]c2c1 | 5.552% |
| CCS(=O)(=O)N1C[C@H](c2nc(C)no2)C[C@H]2OCC[C@H]21 | 131.3% |
| Cc1cc(C(=O)NCC(C)C)c2c(C3CCCN3)noc2n1 (configuration not stated) | 114.1% |
| COC(=O)C(CNC(=O)Nc1nncs1)Cc1cccc(C)c1 (configuration not stated) | -9.936% |

| SMILES | Percent Effect |
| --- | --- |
| CNC(=O)c1cc2c(nc1NCC(C)C)CCN(S(C)(=O)=O)CC2 | -6.713% |
| Cc1cccc(CN2C[C@@H]3OCCN(c4ccnc(N(C)C)n4)[C@@H]3C2)c1.O=C(O)C(F)(F)F | 91.52% |
| CCn1c(N)nc2cc(C(=O)N3CCN(c4nccs4)CC3)cnc21 | 5.725% |
| CC(C)CN1CC2(CCN(C(=O)C3CSC(C)(C)C(=O)N3)CC2)CC1=O (configuration not stated) | -2.858% |
| O=C(O)C(F)(F)F.O=C(O)C(F)(F)F.c1cncc(N2CCCC3(CCN(CCN4CCCC4)CC3)C2)c1 | 112% |
| COc1ccccc1OCc1cc(C(=O)N2CCS(=O)(=O)CC2)n[nH]1 | -14.83% |
| CCN1CCN(C2CCN(Cc3ccc(Cl)s3)CC2)C1=O | -13.73% |
| CN(Cc1n[nH]c2c1CCCCC2)C(=O)c1cc(-c2cccn2C)n[nH]1 | 105.6% |
| COc1ccc(-c2n[nH]cc2CN(C)Cc2ccoc2)c(F)c1 | 10.13% |
| CCOC(=O)CNC(=O)N1CCCC(CNC(=O)c2ccco2)C1 (configuration not stated) | -9.65% |
| COCc1csc(NC(=O)N2CCC(Cc3cnn(C)c3)C2)n1 (configuration not stated) | 102.3% |
| O=C(Nc1cccnc1)c1ccc(-n2cncn2)nn1 | 4.763% |
| CS(=O)(=O)CCCC(=O)Nc1cc(-c2cccc(F)c2F)n[nH]1 | 87.07% |
| C/C(=C\c1ccccc1)CN1CCCC(c2nnc3n2CCNCC3)C1.Cl (configuration not stated) | 87.16% |
| O=C(CN1C(=O)CCNC1=O)N1CCOC(c2ccc(Cl)c(Cl)c2)C1 (configuration not stated) | 6.471% |
| C[C@@H]1CN(C2CCCCC2)CC[C@@]1(O)C1CCOCC1 | 98.71% |
| CCCN1CC2(CCN(C)CC2)CC1C(=O)NCCn1cc(C)cn1 (configuration not stated) | 2.434% |
| CSc1nccc(NCc2cc3n(n2)CCCN(S(C)(=O)=O)C3)n1 | 18.18% |
| Cc1cccc(N2CC3(COCCN(c4ccncn4)C3)OCC2=O)c1 (configuration not stated) | -13.92% |
| COCCOCC(=O)NCCCOC1CCCc2ccccc21 (configuration not stated) | -58.49% |
| CC(=O)NS(=O)(=O)c1ccc2c(c1)N(C)CCC2 | -0.0475% |
| CNC(=O)C1(c2cnccn2)CCCN1C(=O)c1ccc(OC)cc1 (configuration not stated) | 106.6% |

| SMILES | Percent Effect |
| --- | --- |
| O=C(O)C(F)(F)F.c1ccc(CN2Cc3nccn3CC(Cn3cncn3)C2)nc1 (configuration not stated) | 98.39% |
| Cn1ccc(C(=O)NC2CCC23CCN(Cc2ccc(F)cc2)CC3)c1.O=C(O)C(F)(F)F (configuration not stated) | 104.6% |
| Cc1cc(NCc2cc3n(n2)CCCN(S(C)(=O)=O)C3)ncn1 | -6.593% |
| Cc1cccc(CN2CC[C@H]3OCC[C@@]3(C(=O)N3CCOCC3)C2)n1 | 83.3% |
| Cc1n[nH]c(C)c1CCC(=O)N1CCc2c(nc[nH]c2=O)C1 | 106.7% |
| Cc1cccc(C2(CNC(=O)C(C)S(C)(=O)=O)CCCC2)c1 (configuration not stated) | 0.1525% |
| CN1CCN(CCCOc2ccccc2CN2C[C@H]3CC[C@H]2C3)CC1 | -24.99% |
| Cc1cc(C)n(CC2CCCN2C(=O)Cc2cn3ccsc3n2)n1 (configuration not stated) | 5.291% |
| CCN(CCO)C(=O)C1CCC(=O)N(Cc2cccc(OC)c2)C1 (configuration not stated) | 4.416% |
| Cn1cc(N2CCCC(Nc3ccc4c(c3)NC(=O)CC4)C2=O)cn1 (configuration not stated) | -4.573% |
| CC(C)S(=O)(=O)N1C[C@H]2OC(=O)N(CCc3cccc(Cl)c3)[C@H]2C1 | -13.46% |
| O=C(c1cccnc1N1CCOCC1)N1CCCC1Cn1cccn1 (configuration not stated) | 1.919% |
| CCN1CCn2c(-c3cccc(F)c3)cnc2C12CCN(C(C)=O)CC2.O=C(O)C(F)(F)F | 112.1% |
| CC1CN(Cc2noc(C3CC3)n2)CCN1Cc1nccn1C (configuration not stated) | -7.382% |
| CC(C)c1cc2c(s1)NC(c1ccccn1)NC2=O (configuration not stated) | 80.13% |
| COc1cc(CCC(C)O)c(OC)c2c1OCO2 (configuration not stated) | 17.45% |
| O=C(COCC(F)(F)F)Nc1nncs1 | 9.109% |
| CC1COCCN1Cc1nc(-c2ccc(F)cc2)no1 (configuration not stated) | 110.9% |
| COc1cccc2c1ccn2CCNC(=O)C(C)C | 18.92% |
